# Measurements published in the supplement of paper PMC6555819.
# Key:
# Assay in all cases: PBM binding z-score (relative to random genomic background probes); higher = stronger binding; sequences stand for … in GC…GCGATTGACAGCGTAGAATGAAGG
# [1] = tested on: FXR:RXRa (NR concentration 270 nM, RXRa partner concentration 90 nM)
# Procedure, shortened: (§1)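 Probes were double-stranded and carried 34-nt variable regions with direct-repeat seeds, single-nucleotide variants, half-site ablations and random human genomic background sequences, printed on custom Agilent 4×180K protein-binding microarrays. Arrays were incubated 1 h with ligand-free nuclear receptor dimers in PBS pH 7.4, 2% milk, 0.02% Triton X-100, 1 mM DTT, 0.2 mg/mL BSA and 0.4 mg/ml salmon testes DNA. Antibodies against each partner (one per run) detected binding, and scanned fluorescence was regression-normalized. Binding z-scores use the random background probes as reference.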
# [2] = tested on: LXRa:RXRa (NR concentration 270 nM, RXRa partner concentration 90 nM)
# Procedure, shortened: as §1
# [3] = tested on: LXRa homodimer (NR concentration 270 nM)
# Procedure, shortened: as §1
# [4] = tested on: LXRb:RXRa (NR concentration 270 nM, RXRa partner concentration 90 nM)
# Procedure, shortened: as §1
# [5] = tested on: LXRb homodimer (NR concentration 270 nM)
# Procedure, shortened: as §1
# [6] = tested on: PPARa:RXRa (NR concentration 270 nM, RXRa partner concentration 90 nM)
# Procedure, shortened: as §1
# [7] = tested on: PPARg:RXRa (NR concentration 180 nM, RXRa partner concentration 90 nM)
# Procedure, shortened: as §1
# [8] = tested on: PPARg:RXRa 270nM:90nM, anti-RXR (NR concentration 270 nM, RXRa partner concentration 90 nM)
# Procedure, shortened: as §1
# [9] = tested on: PPARg:RXRa 30nM:10nM, anti-RXR (NR concentration 30 nM, RXRa partner concentration 10 nM)
# Procedure, shortened: as §1
# [10] = tested on: PPARg:RXRa 90nM:30nM, anti-RXR (NR concentration 90 nM, RXRa partner concentration 30 nM)
# Procedure, shortened: as §1
# [11] = tested on: PPARg:RXRa DBDmut IVT, anti-RXR (DBD mutation: RXRa K156A/R161A, NR concentration 270 nM, RXRa partner concentration 90 nM)
# Procedure, shortened: as §1
# [12] = tested on: PPARg:RXRa IVT, anti-PPARg (NR concentration 270 nM, RXRa partner concentration 90 nM)
# Procedure, shortened: as §1
# [13] = tested on: PPARg DBDmut:RXRa IVT, anti-PPARg (DBD mutation: PPARg1 K132A/R137A, NR concentration 270 nM, RXRa partner concentration 90 nM)
# Procedure, shortened: as §1
# [14] = tested on: PPARg DBDmut IVT, anti-PPARg (DBD mutation: PPARg1 K132A/R137A, NR concentration 270 nM)
# Procedure, shortened: as §1
# [15] = tested on: PPARg homodimer (NR concentration 180 nM)
# Procedure, shortened: as §1
# [16] = tested on: PXR:RXRa (NR concentration 270 nM, RXRa partner concentration 90 nM)
# Procedure, shortened: as §1
# [17] = tested on: PXR homodimer (NR concentration 270 nM)
# Procedure, shortened: as §1
# [18] = tested on: RARa:RXR (NR concentration 270 nM, RXRa partner concentration 90 nM)
# Procedure, shortened: as §1
# [19] = tested on: RARa homodimer (NR concentration 270 nM)
# Procedure, shortened: as §1
# [20] = tested on: RARb:RXRa (NR concentration 270 nM, RXRa partner concentration 90 nM)
# Procedure, shortened: as §1
Sequence,PBM binding z-score [1],PBM binding z-score [2],PBM binding z-score [3],PBM binding z-score [4],PBM binding z-score [5],PBM binding z-score [6],PBM binding z-score [7],PBM binding z-score [8],PBM binding z-score [9],PBM binding z-score [10],PBM binding z-score [11],PBM binding z-score [12],PBM binding z-score [13],PBM binding z-score [14],PBM binding z-score [15],PBM binding z-score [16],PBM binding z-score [17],PBM binding z-score [18],PBM binding z-score [19],PBM binding z-score [20]
AATACAGGGTCACTAGGCCAAAGTAGGTACGAAT,6.51,4.99,1.08,4,1.01,6.26,8.6,6.83,4.18,6.09,4.25,6.12,1.52,1.47,2.51,3.27,0.193,4.17,0.959,4.31
TCTTGTAGATCTGCAGGTTAAGAAAGCTGGCCAA,0.0261,0.396,-0.113,0.457,-0.445,0.515,-0.788,1.01,2.56,1.89,1.64,-0.0995,-0.0196,-0.962,-0.597,0.206,-0.0786,0.383,-0.894,0.204
GAGACAGGGTCAAGGCCAGAGTACGCGTATTGAT,6.57,3.62,-0.408,3.43,-0.789,5.24,4.71,4.73,1.4,3.22,1.79,2.9,0.251,-0.239,2,3.78,-0.543,4.4,0.471,4.2
CCAACTGGGCCAAGGTCATTGATCAGTCAAAGCA,2.96,2.9,0.591,2.91,-0.522,4.3,4.16,4.06,1.82,3.3,4.04,4.58,-0.617,-0.824,1.58,3.11,0.914,3.22,0.0494,3.39
GCGACTGGGGCCAAGCAGGTTACCATAAGGTTGG,-0.268,-0.471,-0.686,-0.129,-1.37,0.516,0.164,-0.27,-0.91,-0.642,-0.26,-0.0452,-0.943,-1.96,-0.242,-0.00892,-0.184,0.223,-1.01,1.14
CCTACTGGGCCCAAGGTCATTGATTCCAATGCTC,2.45,2.46,1.44,2.53,0.0311,3.65,6.53,6.93,5.33,6.47,-0.0484,3.05,-0.816,-1.27,1.42,3.24,1.78,3.17,0.145,2.79
ACAGACAGGTGATGAATGTAACTCAGGCTATCAT,-0.237,-0.163,0.164,0.1,-0.131,0.166,0.735,-0.0666,0.338,-0.0676,0.0883,0.304,0.806,0.471,0.379,-0.102,-0.0195,0.181,0.656,0.0754
TAAATGAGGTTATAAGATCAGGGAACGTTGCAAA,1.94,2.28,0.212,1.55,0.646,2.85,2.1,2.73,2.19,2.51,2.84,2.73,1.59,1.61,0.912,1,0.251,1.62,0.307,1.33
ATCGAAAGGTCGAGGTGAGAATAGAGAAAGGGAA,4.1,3.48,0.181,2.84,0.399,4.79,3.58,3.93,1.56,2.64,0.541,2.39,1.22,0.93,0.599,2.36,0.337,3.52,0.51,4.16
GGAACCAGGGCATTCGAGTTGATAGCATGGCGAT,1.3,0.74,-0.0183,0.0646,0.153,1.69,0.973,0.862,-0.134,0.0636,3.39,2.91,-0.295,0.956,1.01,2.12,0.865,0.882,0.0816,1.72
CCTAGTTGGTCAGGAGGTCACACACCGGATATGA,3.73,3.67,2.08,3.3,0.83,4.11,3.41,3.95,1.75,3.27,1.79,3.68,0.499,0.258,3.9,4.41,1.41,4.76,2.91,3.82
CGAACTAGGTCTAGGACAGTGAATCTCCGCACGC,-0.409,-0.606,-0.429,-1.12,-0.723,-0.176,0.461,-0.367,-0.539,-0.377,2.28,1.58,-0.66,-0.934,-0.583,-0.626,-0.327,-0.766,-0.883,-0.221
TAGGCTAGGTCAGATCGGGCCAGTATACGCTATA,1.84,0.947,-0.397,0.688,-0.542,1.42,0.684,0.646,-0.0664,0.434,0.883,1.39,-0.0594,-0.524,0.195,1.54,-0.57,1.55,-0.477,3.3
TCTAGTTGGTCAAAGGTCACACACTCGAAATGCG,6.09,5.91,4,5.53,1.76,6.56,11.6,10,10.4,12.2,3.69,6.56,2.18,2.02,6.43,6.12,1.83,7.45,3.65,5.09
